PubChem BioAssay (NCI)
This is part of a sample that, as a whole, favours compounds with a hit. Of some 79,000 tested, about 15% had one in any assay. Unmarked numbers belong to inactive results. Active and inactive are the calls of the source. Cut-off read from the data, not from the text of the source: active = growth inhibition above about 70%; inactive = the rest. Where a SMILES comes first, the peptide text is derived from it. The star is where a group is joined. Trt = c1ccc(C(c2ccccc2)(c2ccccc2)*)cc1

Legend:
[1] = NCI Yeast Anticancer Drug Screen. Data for the rad50 strain (AID 155);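 note: 0% = growth of vehicle-only cultures of the same strain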; details: S. cerevisiae rad50 strain growth inhibition; at 50.0 µM; hits give high values
Summary of the method: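 Compounds were tested on a yeast strain with an engineered DNA damage repair alteration; the reported value is growth inhibition normalised to vehicle treatment.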

[2] = NCI Yeast Anticancer Drug Screen. Data for the mec2-1 strain (AID 157); details: S. cerevisiae mec2-1 strain, at 50.0 µM, hits give high values
Summary of the method: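 Cells of the genetically defined mec2-1 yeast strain are incubated with test compound. Inhibition of growth is calculated against vehicle-treated controls.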

[3] = NCI Yeast Anticancer Drug Screen. Data for the sgs1 mgt1 strain (AID 161);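 note: 0% = growth of cultures given vehicle only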; details: S. cerevisiae sgs1 mgt1 strain, at 50.0 µM, hits give high values
Summary of the method: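 Mutant yeast exposed to compound; growth scored against vehicle-only wells.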

[4] = NCI Yeast Anticancer Drug Screen. Data for the cln2 rad14 strain (AID 165);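 note: 0% = growth equal to vehicle treated cultures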; details: S. cerevisiae cln2 rad14 strain, at 50.0 µM, hits give high values
Summary of the method: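 The screen exposed genetically defined yeast (cln2 rad14) to test compounds and scored growth inhibition relative to vehicle-treated controls.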

[5] = NCI Yeast Anticancer Drug Screen. Data for the bub3 strain (AID 167); details: S. cerevisiae bub3 mutant strain, at 50.0 µM, hits give high values
Summary of the method: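 Growth of a checkpoint-deficient yeast mutant is measured after compound exposure. Values represent inhibition relative to vehicle.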

[6] = NCI Yeast Anticancer Drug Screen. Data for the mlh1 rad18 strain (AID 175); details: S. cerevisiae mlh1 rad18 strain growth inhibition; at 50.0 µM; hits give high values
Summary of the method: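 Compound-treated yeast growth, normalised to vehicle controls. Strain bears defined DNA repair mutations.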

Compound | growth inhibition [1] | growth inhibition [2] | growth inhibition [3] | growth inhibition [4] | growth inhibition [5] | growth inhibition [6]
O=C(NCc1ccc2ccc3cccnc3c2n1)c1ccc[n+](Cc2ccccc2)c1 | -6.1% | -11.6% | 5.65% | 3.5% | 10.1% | 1.75%
C/C(CC(=O)Nc1ccccc1C)=N/NS(=O)(=O)c1ccc(C)cc1 | -2.2% | -5.2% | 10.2% | 19.3% | -18.4% | -6.9%
CNC(=O)CCC(=O)O | -7.25% | -20.2% | -7.5% | -2.7% | -23.4% | -8.45%
CC(=O)CCn1c(=S)sc2ccccc21 | -6.3% | 30.2% | 59.5% | 12.2% | 29.7% | -28.6%
Cc1cccc(NC(=O)NC(O)C(Cl)(Cl)Cl)c1 (stereo unspecified) | 1.65% | -3.35% | -6.25% | -43% | -16.6% | 0.95%
CN(C)c1ccc(N=Cc2ccc3c(c2)OCO3)cc1 | -6.65% | 6.3% | -15.3% | -18.1% | -6.1% | -0.05%
Nc1ccc(Cl)cc1[N+](=O)[O-] | 4.85% | -3.75% | 12.2% | 25.1% | -3.9% | 15.8%
CC(=O)OCC1OC(n2ccc(NC(=O)Nc3ccn(C4OC(COC(C)=O)C(OC(C)=O)C4OC(C)=O)c(=O)n3)nc2=O)C(OC(C)=O)C1OC(C)=O (stereo unspecified) | -2.25% | -11.1% | 8.25% | -5.35% | -2.25% | 10.9%
CC(C)C/C(=N\NC(N)=O)C1=CCCCC1 | 10.8% | 4.2% | -1.15% | -40.5% | -0.1% | 11.7%
COC(=O)C(NC(=O)C(N)CSC(c1ccccc1)(c1ccccc1)c1ccccc1)C(C)C (stereo unspecified) (H-Cys(Trt)-Val-OMe; configuration not given here) | 97.3% (active) | 98.6% (active) | 98.7% (active) | 95.2% (active) | 97.6% (active) | 98.5% (active)
COC(=O)C1CCC(C)(C(N)=O)C1(C)C (stereo unspecified) | 16% | 3% | -10.9% | -37.8% | 5.25% | 9.7%
CCCCc1c(O)c2c(=O)[nH]c(C)nc2oc1=O | -9.8% | -5.95% | -9.65% | -13.2% | -32.4% | 10.9%
O=C1C(=O)N(c2ccc(Cl)cc2Cl)C(=O)C(=O)C1c1nc2ccccc2s1 | 43.1% | 29.7% | 4% | 24.2% | 25.6% | 29%
NC1(C(=O)OCc2ccccc2)CCCC1 | 18.6% | -5.45% | -14.1% | 1.9% | -1.7% | 37.9%
CS/C(N)=N\C(=O)N(C)C | 2.75% | -14.5% | -4.45% | -20.6% | -8.55% | 3.65%
CCOP(=O)(OCC)/C(C#N)=C/c1cc(OC)ccc1OC | 28.4% | -4.75% | -2.65% | -8.9% | -13.4% | 11.8%
COc1ccc2c(c1)CC/C2=N/O | -10.7% | 3.05% | -4.5% | -21.3% | -22.8% | 2.1%
O=C(c1ccncc1)C(C(c1ccccc1)N1CCOCC1)N1CCOCC1 (stereo unspecified) | 25.8% | 8.25% | 34% | 39.5% | 13.6% | 4.4%
OC1c2ccccc2-c2c(Cl)cc(Cl)cc21 (stereo unspecified) | 0.25% | 6.1% | 11.2% | -45.9% | 3.95% | 1.95%
O=C(NN1C(=O)CS(=O)(=O)C1c1ccc(C(F)(F)F)cc1)c1ccncc1 (stereo unspecified) | -10.7% | 2.2% | 5.8% | 8.8% | 1.05% | 7.75%
CCCCS(=O)(=O)Cc1ccccc1 | 1.75% | -0.55% | -1.25% | -14.1% | 0.3% | -17.4%
